# Reference: the supplement of paper PMC12282887
# ± gives the standard deviation of the averaged measurements.
# How the values were obtained:
# Experiment in all cases: promoter activity interaction Z-score (Lux/OD deviation from empty-vector control); higher = stronger promoter induction by the compound
# [1] = system: E. coli BW25113 acrABp lux reporter
# How it was run: (§1)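 E. coli BW25113 (wild type or marA, soxS or rob deletion) carrying low-copy luxCDABE promoter reporters grew in 40 µl LB Lennox in 384-well plates at 37°C. Each compound was tested at four 1:2 dilutions in biological duplicates. OD600 and luminescence were read every 30 min for 12 h. Areas were taken over 0–8 h (wild type) or 1–9 h (mutants), and wells below 10% of median growth area were removed. The score is the Z-transformed residual of growth-normalised luminescence fitted against the empty-vector control.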
# [2] = system: E. coli BW25113 marRABp lux reporter
# How it was run: as §1
# [3] = system: E. coli BW25113 micFp lux reporter
# How it was run: as §1
# [4] = system: E. coli BW25113 ompFp lux reporter
# How it was run: as §1
# [5] = system: E. coli BW25113 robp lux reporter
# How it was run: as §1
# [6] = system: E. coli BW25113 soxSp lux reporter
# How it was run: as §1
# [7] = system: E. coli BW25113 tolCp lux reporter
# How it was run: as §1
# [8] = 18.9 µg/ml, genetic background: wild type
# [9] = 18.9 µg/ml, genetic background: ΔmarA
# [10] = 18.9 µg/ml, genetic background: Δrob
# [11] = 18.9 µg/ml, genetic background: ΔsoxS
# [12] = 37.8 µg/ml, genetic background: wild type
# [13] = 37.8 µg/ml, genetic background: ΔmarA
# [14] = 37.8 µg/ml, genetic background: Δrob
# [15] = 37.8 µg/ml, genetic background: ΔsoxS
# [16] = 75.6 µg/ml, genetic background: wild type
# [17] = 75.6 µg/ml, genetic background: ΔmarA
# [18] = 75.6 µg/ml, genetic background: Δrob
# [19] = 75.6 µg/ml, genetic background: ΔsoxS
# [20] = 151.1 µg/ml, genetic background: wild type
# [21] = 151.1 µg/ml, genetic background: ΔmarA
# [22] = 151.1 µg/ml, genetic background: Δrob
# [23] = 151.1 µg/ml, genetic background: ΔsoxS
structure (smiles),measurement,setting,value
O=c1c(O)c(-c2ccc(O)c(O)c2)oc2cc(O)cc(O)c12 [Quercetin],promoter activity interaction Z-score,[1]; [8],0.0407 ± 0.033
same,promoter activity interaction Z-score,[1]; [9],0.285 ± 0.58
same,promoter activity interaction Z-score,[1]; [10],0.143 ± 0.3
same,promoter activity interaction Z-score,[1]; [11],-0.34 ± 0.38
same,promoter activity interaction Z-score,[1]; [12],-0.233 ± 0.072
same,promoter activity interaction Z-score,[1]; [13],-0.0432 ± 0.69
same,promoter activity interaction Z-score,[1]; [14],0.164 ± 0.29
same,promoter activity interaction Z-score,[1]; [15],-0.184 ± 0.31
same,promoter activity interaction Z-score,[1]; [16],0.12 ± 0.43
same,promoter activity interaction Z-score,[1]; [17],-0.0185 ± 1.1
same,promoter activity interaction Z-score,[1]; [18],0.926 ± 1.1
same,promoter activity interaction Z-score,[1]; [19],-0.604 ± 0.62
same,promoter activity interaction Z-score,[1]; [20],-0.353 ± 0.089
same,promoter activity interaction Z-score,[1]; [21],0.59 ± 0.8
same,promoter activity interaction Z-score,[1]; [22],-0.142 ± 0.23
same,promoter activity interaction Z-score,[1]; [23],-0.9 ± 0.8
same,promoter activity interaction Z-score,[2]; [8],0.0379 ± 0.17
same,promoter activity interaction Z-score,[2]; [9],-0.192 ± 0.25
same,promoter activity interaction Z-score,[2]; [10],-0.164 ± 0.21
same,promoter activity interaction Z-score,[2]; [11],0.203 ± 0.51
same,promoter activity interaction Z-score,[2]; [12],0.341 ± 0.79
same,promoter activity interaction Z-score,[2]; [13],0.116 ± 0.59
same,promoter activity interaction Z-score,[2]; [14],0.248 ± 0.078
same,promoter activity interaction Z-score,[2]; [15],0.179 ± 0.43
same,promoter activity interaction Z-score,[2]; [16],0.82 ± 0.64
same,promoter activity interaction Z-score,[2]; [17],0.9 ± 0.12
same,promoter activity interaction Z-score,[2]; [18],-0.0348 ± 0.087
same,promoter activity interaction Z-score,[2]; [19],0.129 ± 0.45
same,promoter activity interaction Z-score,[2]; [20],1.13 ± 0.91
same,promoter activity interaction Z-score,[2]; [21],0.91 ± 0.61
same,promoter activity interaction Z-score,[2]; [22],0.867 ± 0.51
same,promoter activity interaction Z-score,[2]; [23],0.0221 ± 0.045
same,promoter activity interaction Z-score,[3]; [8],-0.288 ± 0.045
same,promoter activity interaction Z-score,[3]; [9],-0.0462 ± 0.033
same,promoter activity interaction Z-score,[3]; [10],-0.011 ± 0.074
same,promoter activity interaction Z-score,[3]; [11],-0.324 ± 0.11
same,promoter activity interaction Z-score,[3]; [12],-0.188 ± 0.12
same,promoter activity interaction Z-score,[3]; [13],0.0255 ± 0.15
same,promoter activity interaction Z-score,[3]; [14],-0.0437 ± 0.18
same,promoter activity interaction Z-score,[3]; [15],0.101 ± 0.056
same,promoter activity interaction Z-score,[3]; [16],-0.0961 ± 0.062
same,promoter activity interaction Z-score,[3]; [17],0.0844 ± 0.079
same,promoter activity interaction Z-score,[3]; [18],-0.0403 ± 0.11
same,promoter activity interaction Z-score,[3]; [19],-0.101 ± 0.085
same,promoter activity interaction Z-score,[3]; [20],0.0699 ± 0.42
same,promoter activity interaction Z-score,[3]; [21],0.224 ± 0.17
same,promoter activity interaction Z-score,[3]; [22],0.00151 ± 0.41
same,promoter activity interaction Z-score,[3]; [23],-0.0142 ± 0.042
same,promoter activity interaction Z-score,[4]; [8],0.228 ± 0.3
same,promoter activity interaction Z-score,[4]; [9],-0.0494 ± 0.2
same,promoter activity interaction Z-score,[4]; [10],-0.0408 ± 0.12
same,promoter activity interaction Z-score,[4]; [11],-0.358 ± 0.37
same,promoter activity interaction Z-score,[4]; [12],5.13 ± 7
same,promoter activity interaction Z-score,[4]; [13],0.88 ± 1.6
same,promoter activity interaction Z-score,[4]; [14],1.304 ± 0.013
same,promoter activity interaction Z-score,[4]; [15],0.531 ± 0.91
same,promoter activity interaction Z-score,[4]; [16],0.467 ± 1.2
same,promoter activity interaction Z-score,[4]; [17],0.186 ± 0.5
same,promoter activity interaction Z-score,[4]; [18],0.616 ± 1.3
same,promoter activity interaction Z-score,[4]; [19],-0.383 ± 0.54
same,promoter activity interaction Z-score,[4]; [20],0.00251 ± 0.91
same,promoter activity interaction Z-score,[4]; [21],0.373 ± 2.1
same,promoter activity interaction Z-score,[4]; [22],1.79 ± 0.024
same,promoter activity interaction Z-score,[4]; [23],-0.395 ± 0.84
same,promoter activity interaction Z-score,[5]; [8],0.802 ± 0.18
same,promoter activity interaction Z-score,[5]; [9],0.257 ± 0.52
same,promoter activity interaction Z-score,[5]; [10],0.102 ± 0.22
same,promoter activity interaction Z-score,[5]; [11],0.13 ± 0.66
same,promoter activity interaction Z-score,[5]; [12],0.9459 ± 0.004
same,promoter activity interaction Z-score,[5]; [13],0.813 ± 0.4
same,promoter activity interaction Z-score,[5]; [14],0.818 ± 0.073
same,promoter activity interaction Z-score,[5]; [15],1.68 ± 0.85
same,promoter activity interaction Z-score,[5]; [16],0.907 ± 0.8
same,promoter activity interaction Z-score,[5]; [17],0.794 ± 0.53
same,promoter activity interaction Z-score,[5]; [18],0.226 ± 0.59
same,promoter activity interaction Z-score,[5]; [19],-0.114 ± 0.062
same,promoter activity interaction Z-score,[5]; [20],0.549 ± 0.61
same,promoter activity interaction Z-score,[5]; [21],0.417 ± 0.21
same,promoter activity interaction Z-score,[5]; [22],0.359 ± 0.075
same,promoter activity interaction Z-score,[5]; [23],0.712 ± 1.1
same,promoter activity interaction Z-score,[6]; [8],-0.413 ± 0.13
same,promoter activity interaction Z-score,[6]; [9],-0.385 ± 0.18
same,promoter activity interaction Z-score,[6]; [10],-0.267 ± 0.1
same,promoter activity interaction Z-score,[6]; [11],-0.281 ± 0.57
same,promoter activity interaction Z-score,[6]; [12],-0.368 ± 0.13
same,promoter activity interaction Z-score,[6]; [13],-0.526 ± 0.069
same,promoter activity interaction Z-score,[6]; [14],-0.179 ± 0.028
same,promoter activity interaction Z-score,[6]; [15],-0.0207 ± 0.51
same,promoter activity interaction Z-score,[6]; [16],-0.595 ± 0.016
same,promoter activity interaction Z-score,[6]; [17],-0.528 ± 0.057
same,promoter activity interaction Z-score,[6]; [18],-0.375 ± 0.034
same,promoter activity interaction Z-score,[6]; [19],-0.161 ± 0.89
same,promoter activity interaction Z-score,[6]; [20],-0.715 ± 0.13
same,promoter activity interaction Z-score,[6]; [21],-0.513 ± 0.048
same,promoter activity interaction Z-score,[6]; [22],-0.414 ± 0.054
same,promoter activity interaction Z-score,[6]; [23],-0.567 ± 1
same,promoter activity interaction Z-score,[7]; [8],-0.038 ± 0.65
same,promoter activity interaction Z-score,[7]; [9],-0.0776 ± 0.32
same,promoter activity interaction Z-score,[7]; [10],-0.506 ± 0.62
same,promoter activity interaction Z-score,[7]; [11],-0.651 ± 0.26
same,promoter activity interaction Z-score,[7]; [12],0.105 ± 0.049
same,promoter activity interaction Z-score,[7]; [13],0.271 ± 0.14
same,promoter activity interaction Z-score,[7]; [14],0.0838 ± 0.44
same,promoter activity interaction Z-score,[7]; [15],0.0451 ± 1.2
same,promoter activity interaction Z-score,[7]; [16],0.492 ± 0.9
same,promoter activity interaction Z-score,[7]; [17],0.253 ± 0.53
same,promoter activity interaction Z-score,[7]; [18],0.773 ± 0.82
same,promoter activity interaction Z-score,[7]; [19],-0.519 ± 0.18
same,promoter activity interaction Z-score,[7]; [20],0.00965 ± 1
same,promoter activity interaction Z-score,[7]; [21],0.125 ± 0.38
same,promoter activity interaction Z-score,[7]; [22],0.962 ± 1.8
same,promoter activity interaction Z-score,[7]; [23],-0.462 ± 0.4
